From PubChem BioAssay (EPA / NIEHS) come the findings set out here.

A short description of test [1]: ATG_PBREM_CIS: Attagene CIS-FACTORIAL HepG2 Assay for human Phenobarbital-responsive Enhancer Module (PBREM) (AID 2282955). The note with it: HepG2 PBREM cis-reporter, Attagene multiplexed transcription; actives raise or lower the signal. In a few lines: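 Cells were transfected with cis-element reporter units and treated for 24 h, after which RNA was extracted and reporter transcripts measured by RT-PCR and capillary electrophoresis.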

For test [2], the target named is Paired box protein Pax-6 (Homo sapiens) (UniProt P26367). In words: ATG_Pax6_CIS: Attagene CIS-FACTORIAL HepG2 Assay for human Paired Box 6 (PAX6) (AID 2282956). As to conditions: HepG2 CIS-FACTORIAL PAX6 reporter transcription, RNA readout; actives raise or lower the signal. The gist of the method: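 After twenty-four hours of chemical exposure, transfected HepG2 cells are harvested for RNA. Cis-promoter reporter transcripts are amplified, fluorescently labelled and sized by capillary electrophoresis, with gain and loss of signal scored against DMSO.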

Test [3] can be described thus: ATG_PXRE_CIS: Attagene CIS-FACTORIAL HepG2 Assay for human Pregnane X Receptor Element (PXRE) (AID 2282957). As to conditions: HepG2 Attagene CIS-FACTORIAL PXRE reporter, mRNA; actives raise or lower the signal. In a few lines:
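HepG2 cells transiently transfected with cis-element-driven multiplexed reporter units; after 24 h chemical exposure, reporter mRNA measured by RT-PCR, 6-FAM labelling, HpaI digestion and capillary electrophoresis. Bidirectional fitting relative to DMSO.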

The nature of test [4]: ATG_PPRE_CIS: Attagene CIS-FACTORIAL HepG2 Assay for human Peroxisome Proliferator-activated Response Element (PPRE) (AID 2282958). As to conditions: HepG2 PPRE cis-element reporter, Attagene transcription factor profiling; actives raise or lower the signal. In a few lines:
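In this cell-based multiplex, a PPRE cis element drives a reporter sequence in transiently transfected HepG2 cells. Following 24 h treatment, labeled cDNA amplicons are sized and quantified by capillary electrophoresis, with DMSO defining baseline.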

The nature of test [5]: ATG_RORE_CIS: Attagene CIS-FACTORIAL HepG2 Assay for human RAR-related Orphan Receptor Element (RORE) (AID 2282959). As to conditions: HepG2 Attagene cis-factorial RORE reporter, mRNA; actives raise or lower the signal. The gist of the method:
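Endogenous factor activity at a cis response element is read as reporter transcript levels in HepG2 cells, 24 h post-dose. Transcripts are quantified by RT-PCR with capillary electrophoresis, and data fitted in both directions against DMSO.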

The nature of test [6]: ATG_Sox_CIS: Attagene CIS-FACTORIAL HepG2 Assay for human SRY-box transcription factor (SOX) (AID 2282960). The note with it: HepG2 Attagene cis-factorial SOX reporter, mRNA; actives raise or lower the signal. In a few lines: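 Measures mRNA induction of a SOX1-associated reporter in HepG2 after 24 h dosing. Fluorescently labelled RT-PCR fragments are separated by capillary electrophoresis, and gain or loss relative to DMSO control is fitted.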

For test [7], the target named is Transcription factor Sp1 (Homo sapiens) (UniProt P08047). Briefly: ATG_Sp1_CIS: Attagene CIS-FACTORIAL HepG2 Assay for human Specificity Protein 1 (Sp1) (AID 2282961). As to conditions: HepG2 Sp1 cis-reporter transcription, actives raise or lower the signal. The gist of the method:
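Cells: HepG2, transiently transfected with cis-regulated multiplexed reporters. Exposure: 24 h. Detection: reporter transcripts amplified, fluorescently labeled, restriction-digested and sized by capillary electrophoresis. Analysis: bidirectional fit relative to DMSO.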

The nature of test [8]: ATG_SREBP_CIS: Attagene CIS-FACTORIAL HepG2 Assay for human Sterol Regulatory Element Binding (SREBP) (AID 2282962). The note with it: HepG2 Attagene cis-factorial SREBP reporter, mRNA; actives raise or lower the signal. In a few lines: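 Twenty-four hours after chemical dosing of transfected HepG2 cultures, reporter RNA was converted to cDNA, amplified, end-labelled with 6-FAM and resolved by capillary electrophoresis. Responses were fitted relative to DMSO.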

Test [9] addresses Signal transducer and activator of transcription 3 (Homo sapiens) (UniProt P40763). In words: ATG_STAT3_CIS: Attagene CIS-FACTORIAL HepG2 Assay for human Signal Transducer and Activator of Transcription 3 (STAT3) (AID 2282963). As to conditions: HepG2, Attagene cis-factorial STAT3 reporter transcription; actives raise or lower the signal. In a few lines: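 Endogenous STAT3-responsive cis-element activity was read in transiently transfected HepG2 cells after 24 h treatment. Reporter transcripts were quantified via RT-PCR and capillary electrophoresis, with DMSO as negative control and bidirectional curve fitting.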

A short description of test [10]: ATG_TA_CIS: Attagene CIS-FACTORIAL HepG2 Assay for human TA Basal Promoter (AID 2282964). The note with it: HepG2 Attagene CIS-factorial TA basal promoter reporter; actives raise or lower the signal. The gist of the method:
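Read-out: fluorescent reporter-transcript fragments resolved by capillary electrophoresis after RT-PCR and HpaI digestion. Source: HepG2 cells carrying transiently transfected multi-reporter cis constructs, treated 24 h. Endpoint fitted bidirectionally relative to DMSO.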

A short description of test [11]: ATG_TCF_b_cat_CIS: Attagene CIS-FACTORIAL HepG2 Assay for human T-Cell-Factor with beta-catenin (TCF/b-cat) (AID 2282965). The note with it: HepG2 TCF/beta-catenin cis-reporter transcription, actives raise or lower the signal. The gist of the method:
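Endogenous transcription factor activity is captured through cis-promoter reporter constructs transiently introduced into human HepG2 liver cells. Induced reporter mRNA is measured after 24 h and fitted bidirectionally relative to DMSO.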

Test [12] can be described thus: ATG_TAL_CIS: Attagene CIS-FACTORIAL HepG2 Assay for human TAL Basal Promoter (AID 2282966).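 Further: background control endpoint measuring basal TAL promoter reporter mRNA not a specific factor.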 As to conditions: HepG2 Attagene cis-factorial TAL promoter reporter; actives raise or lower the signal. The gist of the method: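 HepG2 cells transiently transfected with multiplexed cis-promoter reporter units, dosed 24 h. Reporter mRNA quantified by RT-PCR, 6-FAM labelling, HpaI digestion and capillary electrophoresis; TAL basal promoter serves as background control, fitted bidirectionally versus DMSO.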

The nature of test [13]: ATG_TGFb_CIS: Attagene CIS-FACTORIAL HepG2 Assay for human Transforming Growth Factor (TGF) (AID 2282967). As to conditions: HepG2 Attagene CIS TGFb reporter, mRNA transcription; actives raise or lower the signal. In a few lines: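 Transient MRTU transfection of HepG2 (FuGene 6). Dose 24 h. TriZol RNA, oligo(dT) RT, PCR, 6-FAM primer extension, HpaI cut, CE. Bidirectional fit, DMSO = baseline.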

Test [14] is described as follows: ATG_VDRE_CIS: Attagene CIS-FACTORIAL HepG2 Assay for human Vitamin D Receptor Element (VDRE) (AID 2282968). The note with it: HepG2 VDRE cis-reporter transcription, actives raise or lower the signal. The gist of the method:
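Reporter mRNA induction, quantified by capillary electrophoresis of fluorescently labelled RT-PCR products, was read 24 h after dosing HepG2 cells carrying transiently transfected cis-regulated reporter units; gain or loss relative to DMSO.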

The target in test [15] is Nuclear receptor subfamily 1 group I member 3 (Homo sapiens) (UniProt Q14994). In words: ATG_CAR_TRANS: Attagene TRANS-FACTORIAL HepG2 Assay for human Constitutive Androstane Receptor (CAR) (AID 2282969; active means hit-call score of the fitted dose curve at least 0.9, where 1 is the maximum;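 further: activators raise reporter mRNA above DMSO so AC50 marks induction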). As to conditions: HepG2 Attagene TRANS-FACTORIAL CAR reporter. The gist of the method:
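Readout is reporter mRNA induction, quantified by fluorescent primer extension and capillary electrophoresis after RT-PCR. Cells were HepG2 transiently carrying chimeric NR-Gal4 constructs with GAL4-UAS reporters, treated for 24 h; activity scored upward from DMSO.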

Test [16] addresses Estrogen receptor (Homo sapiens) (UniProt P03372). Briefly: ATG_ERa_TRANS: Attagene TRANS-FACTORIAL HepG2 Assay for human Estrogen Receptor alpha (ERa) (AID 2282970; active means hit-call score of the fitted dose curve at least 0.9, where 1 is the maximum). The note with it: HepG2 Attagene TRANS ERa GAL4 reporter, mRNA. The gist of the method:
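HepG2 cells transiently transfected with multiplexed GAL4-UAS reporter units read out chimeric NR-Gal4 activity. After 24 h compound exposure, reporter mRNA was quantified by RT-PCR, 6-FAM labeling, HpaI digestion and capillary electrophoresis, relative to DMSO.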

For test [17], the target named is X-box-binding protein 1 (Homo sapiens) (UniProt P17861). Briefly: ATG_Xbp1_CIS: Attagene CIS-FACTORIAL HepG2 Assay for human X-box Binding Protein 1 (XBP1) (AID 2282972). As to conditions: HepG2 XBP1 cis-element reporter, Attagene multiplex; actives raise or lower the signal. In a few lines: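 After a 24-hour chemical exposure of HepG2 cells carrying cis-regulated reporters, reporter mRNA levels are assessed. Quantification uses RT-PCR, 6-FAM labelling and capillary electrophoresis. Gain- or loss-of-signal is fitted against DMSO.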

A short description of test [18]: ATG_M_19_TRANS: Attagene TRANS-FACTORIAL HepG2 Assay for M19 Transcription Factor (Internal Marker) (AID 2282974; active means hit-call score of the fitted dose curve at least 0.9, where 1 is the maximum). As to conditions: HepG2 Attagene TRANS-FACTORIAL M19 internal marker reporter. In a few lines:
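Reporter mRNA induction was measured in transfected HepG2 cells 24 h after dosing. Endpoint fitted upward relative to DMSO and serves as a background control within the multiplexed TRANS panel.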

Test [19] is described as follows: ATG_GAL4_TRANS: Attagene TRANS-FACTORIAL HepG2 Assay for GAL4 (Internal Marker) (AID 2282976; active means hit-call score of the fitted dose curve at least 0.9, where 1 is the maximum). As to conditions: HepG2 Attagene TRANS GAL4 internal marker reporter. In a few lines:
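Background-control readout: GAL4-UAS reporter transcript in transiently transfected HepG2 cells after 24 h compound exposure. Measured by RT-PCR, 6-FAM primer extension, HpaI digest and capillary electrophoresis; gain-of-signal fit versus DMSO.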

Test [20] deals with Steroid hormone receptor ERR1 (Homo sapiens) (UniProt P11474). Briefly: ATG_ERRa_TRANS: Attagene TRANS-FACTORIAL HepG2 Assay for human Estrogen-Related Receptor alpha (ERRa) (AID 2282971; active means hit-call score of the fitted dose curve at least 0.9, where 1 is the maximum). The note with it: HepG2 Attagene TRANS reporter, ERRa transactivation. In a few lines:
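HepG2 cells transiently transfected with GAL4-UAS reporter units and chimeric NR-Gal4 constructs; after 24 hour compound incubation, reporter mRNA quantified by RT-PCR, fluorescent labelling and capillary electrophoresis, gain of signal versus DMSO.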

Usually AC50 stands for the concentration giving half of the maximal activity seen.

Inconclusive results are not listed. Active and inactive are the calls of the source. How the source made its calls, unless noted: active means hit-call score of the fitted dose curve at least 0.9, where 1 is the maximum; inactive means score below 0.9.

Chain of Nuclear receptor subfamily 1 group I member 3 (Homo sapiens) (Q14994 whole entry, looked up, the tested form may be a part): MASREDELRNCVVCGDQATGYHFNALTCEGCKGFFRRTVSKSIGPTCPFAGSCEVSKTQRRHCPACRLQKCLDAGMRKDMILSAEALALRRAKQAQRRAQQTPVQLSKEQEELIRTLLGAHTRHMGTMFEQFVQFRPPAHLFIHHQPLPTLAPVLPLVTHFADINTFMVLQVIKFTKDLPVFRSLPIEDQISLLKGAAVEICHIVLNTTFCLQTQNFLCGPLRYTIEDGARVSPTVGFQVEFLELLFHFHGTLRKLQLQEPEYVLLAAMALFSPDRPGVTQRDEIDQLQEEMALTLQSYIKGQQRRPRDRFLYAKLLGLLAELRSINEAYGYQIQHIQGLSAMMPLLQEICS
Chain of Paired box protein Pax-6 (Homo sapiens) (P26367 whole entry, looked up): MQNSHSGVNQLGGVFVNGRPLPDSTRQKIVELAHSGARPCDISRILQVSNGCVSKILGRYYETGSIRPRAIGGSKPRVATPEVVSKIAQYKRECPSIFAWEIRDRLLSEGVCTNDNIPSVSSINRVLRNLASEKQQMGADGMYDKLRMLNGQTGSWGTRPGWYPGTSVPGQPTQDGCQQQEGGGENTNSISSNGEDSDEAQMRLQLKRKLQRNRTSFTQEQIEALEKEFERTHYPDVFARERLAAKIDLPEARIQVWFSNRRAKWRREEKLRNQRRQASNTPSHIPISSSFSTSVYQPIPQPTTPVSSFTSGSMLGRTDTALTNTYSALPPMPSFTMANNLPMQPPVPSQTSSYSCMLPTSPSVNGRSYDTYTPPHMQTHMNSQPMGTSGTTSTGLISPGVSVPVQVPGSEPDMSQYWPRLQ
Chain of Transcription factor Sp1 (Homo sapiens) (P08047 whole entry, looked up): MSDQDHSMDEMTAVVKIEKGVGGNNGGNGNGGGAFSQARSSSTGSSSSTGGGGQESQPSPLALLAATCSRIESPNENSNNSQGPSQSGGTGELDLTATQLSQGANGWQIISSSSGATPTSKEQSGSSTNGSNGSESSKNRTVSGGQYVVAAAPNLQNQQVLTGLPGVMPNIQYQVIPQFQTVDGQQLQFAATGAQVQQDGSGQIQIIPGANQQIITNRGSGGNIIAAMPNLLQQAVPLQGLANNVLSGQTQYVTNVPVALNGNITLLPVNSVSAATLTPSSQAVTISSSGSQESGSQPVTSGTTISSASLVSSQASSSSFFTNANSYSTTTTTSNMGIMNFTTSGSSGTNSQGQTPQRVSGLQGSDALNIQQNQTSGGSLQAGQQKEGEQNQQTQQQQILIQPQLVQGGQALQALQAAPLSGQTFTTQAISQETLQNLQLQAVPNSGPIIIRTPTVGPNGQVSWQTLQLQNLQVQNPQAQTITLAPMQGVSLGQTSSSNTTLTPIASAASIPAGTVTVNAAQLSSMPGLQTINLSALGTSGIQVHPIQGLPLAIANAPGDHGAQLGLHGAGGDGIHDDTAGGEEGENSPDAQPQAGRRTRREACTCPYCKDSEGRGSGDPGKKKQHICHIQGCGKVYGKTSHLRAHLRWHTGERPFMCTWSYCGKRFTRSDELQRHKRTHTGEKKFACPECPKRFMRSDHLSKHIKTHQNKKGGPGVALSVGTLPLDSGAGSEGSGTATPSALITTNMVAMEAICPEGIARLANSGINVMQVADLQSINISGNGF
Chain of Signal transducer and activator of transcription 3 (Homo sapiens) (P40763 whole entry, looked up): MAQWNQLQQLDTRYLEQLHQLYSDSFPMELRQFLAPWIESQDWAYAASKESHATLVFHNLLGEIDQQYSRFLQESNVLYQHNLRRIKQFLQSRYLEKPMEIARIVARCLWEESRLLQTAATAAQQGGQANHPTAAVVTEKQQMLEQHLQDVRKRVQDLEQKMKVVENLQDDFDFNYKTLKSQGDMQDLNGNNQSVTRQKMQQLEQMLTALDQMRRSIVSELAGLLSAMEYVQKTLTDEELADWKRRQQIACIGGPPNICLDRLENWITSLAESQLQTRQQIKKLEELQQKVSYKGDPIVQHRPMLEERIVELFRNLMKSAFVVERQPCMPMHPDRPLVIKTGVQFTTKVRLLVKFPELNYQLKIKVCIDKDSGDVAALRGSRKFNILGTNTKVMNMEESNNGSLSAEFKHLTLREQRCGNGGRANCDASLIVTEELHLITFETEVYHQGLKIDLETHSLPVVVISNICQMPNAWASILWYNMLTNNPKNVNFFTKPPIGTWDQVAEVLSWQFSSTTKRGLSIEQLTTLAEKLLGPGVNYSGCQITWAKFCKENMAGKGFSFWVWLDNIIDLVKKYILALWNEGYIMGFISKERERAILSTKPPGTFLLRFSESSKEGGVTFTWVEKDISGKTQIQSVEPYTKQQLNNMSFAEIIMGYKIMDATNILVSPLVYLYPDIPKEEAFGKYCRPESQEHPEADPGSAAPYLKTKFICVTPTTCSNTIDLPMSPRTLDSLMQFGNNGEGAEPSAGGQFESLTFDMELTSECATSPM
Chain of X-box-binding protein 1 (Homo sapiens) (P17861 whole entry, looked up): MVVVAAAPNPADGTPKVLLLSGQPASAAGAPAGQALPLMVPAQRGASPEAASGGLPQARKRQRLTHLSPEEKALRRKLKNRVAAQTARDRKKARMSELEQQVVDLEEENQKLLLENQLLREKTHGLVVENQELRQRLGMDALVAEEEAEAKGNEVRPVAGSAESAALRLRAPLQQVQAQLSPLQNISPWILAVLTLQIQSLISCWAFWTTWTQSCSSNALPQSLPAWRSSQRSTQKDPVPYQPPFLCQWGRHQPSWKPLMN
Chain of Estrogen receptor (Homo sapiens) (P03372 whole entry, looked up, the tested form may be a part): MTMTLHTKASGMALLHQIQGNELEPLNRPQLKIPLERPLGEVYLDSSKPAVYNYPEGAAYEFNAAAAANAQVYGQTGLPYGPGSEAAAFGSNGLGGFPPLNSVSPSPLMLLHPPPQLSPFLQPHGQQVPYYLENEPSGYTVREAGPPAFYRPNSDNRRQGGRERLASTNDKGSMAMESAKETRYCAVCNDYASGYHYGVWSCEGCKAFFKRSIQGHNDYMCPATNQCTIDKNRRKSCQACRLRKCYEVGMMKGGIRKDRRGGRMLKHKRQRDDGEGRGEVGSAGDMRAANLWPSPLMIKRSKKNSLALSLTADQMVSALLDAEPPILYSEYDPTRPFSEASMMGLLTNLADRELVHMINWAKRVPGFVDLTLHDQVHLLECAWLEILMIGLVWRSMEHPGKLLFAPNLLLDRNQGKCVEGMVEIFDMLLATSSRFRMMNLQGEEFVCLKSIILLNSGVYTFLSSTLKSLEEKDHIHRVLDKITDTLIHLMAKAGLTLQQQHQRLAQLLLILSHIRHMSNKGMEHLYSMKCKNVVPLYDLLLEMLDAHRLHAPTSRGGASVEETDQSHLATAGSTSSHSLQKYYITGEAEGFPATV
Chain of Steroid hormone receptor ERR1 (Homo sapiens) (P11474 whole entry, looked up, the tested form may be a part): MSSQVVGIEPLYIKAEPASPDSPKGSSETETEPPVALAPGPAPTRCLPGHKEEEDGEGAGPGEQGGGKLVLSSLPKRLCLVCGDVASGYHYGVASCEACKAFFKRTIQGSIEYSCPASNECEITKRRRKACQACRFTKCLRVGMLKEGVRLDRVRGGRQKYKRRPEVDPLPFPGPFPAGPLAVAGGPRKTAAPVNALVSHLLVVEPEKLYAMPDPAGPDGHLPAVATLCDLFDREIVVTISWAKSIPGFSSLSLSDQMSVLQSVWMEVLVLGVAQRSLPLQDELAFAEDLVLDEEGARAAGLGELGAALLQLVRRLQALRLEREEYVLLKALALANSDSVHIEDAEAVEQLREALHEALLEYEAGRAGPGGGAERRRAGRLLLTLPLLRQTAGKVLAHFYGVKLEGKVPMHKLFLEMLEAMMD

Consider `CCCO[Si](OCCC)(OCCC)OCCC`, for which the outcome in test [1], in test [2], in [3], in test [5], in test [6] and in [7] was inactive. Besides, the molecule was classed as inactive in test [8], in test [9], in test [10], in [11], in test [12] and in test [13]. The molecule was classed as inactive in test [14], in [15], in test [16], in [17], in test [18] and in [19]. In addition, the AC50 in test [4] was 42.2 µM (active).

As for `CCCCCCCCCCCCCC(=O)OCC`, the outcome in [1], in test [2], in [3], in test [4], in test [5] and in test [6] was inactive. Further, the molecule was classed as inactive in test [7], in test [8], in test [9], in test [10], in [11] and in test [12]. Besides, the call in [13], in test [14], in test [15], in test [17] and in test [18] was inactive.

`CCCCCCCC(=O)N(C)C`: the result in [1], in [2], in test [4], in [5], in test [6] and in test [7] was inactive. Besides, the molecule was classed as inactive in test [8], in test [9], in [10], in test [11], in test [12] and in [14]. The result in test [15], in [16], in [20], in [17], in [18] and in test [19] was inactive. Also, in [3], the AC50 is 42.4 µM (active).
